# Assay results as given in ChEMBL document CHEMBL3988442, “University of Dundee, Small-Polar-MMV Screening Library” (2021).
# Screen size: about 48,000 compounds; about 13,000 (27%) showed an effect of 50% or more. Some of the results follow.
# Tested on: Wolbachia pipientis
# Test: Anti-Wolbachia Cell-Based Screen
# Format: functional
# Parameters: scale not given: in the data most compounds retested in dose-response had high values
# Conditions: 5 µM
row,SMILES,Percent Effect [%]
1,CCn1cc(S(=O)(=O)N(C)Cc2c(Br)cnn2CC)c(C)n1,5.348
2,O=C(O)C1(Cc2ccc(F)cc2)CCCN(Cc2ccncc2)C1 (stereo not drawn),-12.28
3,NS(=O)(=O)NCc1cc(-c2ccco2)n(CC(F)(F)F)n1,112.6
4,Cc1cnccc1CN(C)C(=O)c1cccc(CCC(C)(C)O)c1,0.1694
5,CCOC1CCN(CCc2nc(-c3cccc(Cl)c3)no2)CC1,9.803
6,CCc1ccc(-c2c(C)c(-c3cnn(C)c3)nc(N)c2C#N)o1,7.382
7,O=C(O)C(F)(F)F.O=C(c1cscn1)N1CC[C@@H]2[C@@H]1CCN2C1CCOCC1,97.96
8,Cc1ccc2c(n1)N(C)CCN(C(=O)C1CC1)C2.O=C(O)C(F)(F)F,-19.49
9,O=C(CCc1ccccc1Br)NCC(=O)NCc1ccccc1,2.467
10,Cc1nnc(CCNC(=O)Nc2ccc(S(C)(=O)=O)cc2)[nH]1,-1.089
11,COc1ccnc(N2CCN(C(=O)Cc3ccsc3)CC2)n1,128.2
12,CCOc1ncccc1NC(=O)NC1CCN(c2ncccn2)CC1,128.6
13,O=C(C1SCCc2sccc21)N1CCN(CC(F)F)CC1 (stereo not drawn),2.68
14,COc1ccc(N2CCC(N(C)C(=O)Nc3ccncc3)CC2)cc1,86.34
15,Cc1nnc(-c2cccc(N3CCC(NC4CCSC4)CC3)c2)s1 (stereo not drawn),-9.983
16,N#Cc1cn[nH]c1NCc1cc(Br)ccc1O,83.36
17,Cc1cc2nc(C3CCCCC3)c(-c3ccnc(NCCO)n3)cn2n1,91.18
18,Cc1nccn1-c1ccc(C(C)NCc2ncc[nH]2)cc1 (stereo not drawn),-20.7
19,CCCSc1ncc(C2CC(=O)NCc3nc4ccccn4c32)cn1 (stereo not drawn),2.221
20,CCOC(=O)N1CCN(C(=O)Cc2c(C)nc(C)[nH]c2=O)CC1,-14.69
21,CN1CCCN(c2nc3c(cnn3C(C)(C)C)c(=O)[nH]2)CC1,-5.062

row,SMILES,Percent Effect [%]
1,Cc1nnc(CN(C)C2CCN(c3cccc(-c4cscn4)c3)CC2)o1,-15.24
2,CC(C)CCOc1ccc(C(C)NC(=O)Cn2cccnc2=O)cc1 (stereo not drawn),-2.548
3,Cc1nc2ccccc2nc1NCc1cccc(OCC2CCCO2)c1 (stereo not drawn),113.3
4,CN(C)C[C@H]1OC[C@@H]2CN(C(=O)NCc3cccnc3)CC[C@@H]21.O=C(O)C(F)(F)F.O=C(O)C(F)(F)F,-2.462
5,O=C(CN1CCCCC1)Nc1ncc(Br)cc1Br,116.4
6,COc1cccc(OCC2CCCN(C(=O)c3cnc(C)nc3O)C2)c1 (stereo not drawn),-22.18
7,CCn1cncc1CN1CCc2nc3sccc3c(=O)n2CC1,89.02
8,O=C(Nc1cnccn1)[C@@H]1C[C@H]2OCC[C@H]2N(c2ncc(F)cn2)C1,-10.05
9,CCS(=O)(=O)N1CCOC2(CCCN(c3ncc(F)cn3)C2)C1 (stereo not drawn),-5.745
10,CC(C)O[C@H]1CN(C(=O)CCN2CCCCO2)C[C@@H]1O,-9.995
11,CN(C)C(=O)C1CN(Cc2cscn2)CCN(S(C)(=O)=O)C1 (stereo not drawn),29.17
12,CCc1nccn1C1CCCN(C(=O)c2ccc3nncn3c2)C1 (stereo not drawn),-7.143
13,CCn1cnc(NC(=O)N2CCC(c3ccc(F)cc3)C2)n1 (stereo not drawn),-5.373
14,Cc1ccccc1C(C)NC(=O)Cc1c(C)nc2cc(=O)[nH]n2c1C (stereo not drawn),-0.7333
15,CCOCc1ncn2c1CN(S(=O)(=O)c1ccc(OC)cc1)CC2,3.877
16,Cc1ncnc(NCc2cc3n(n2)CCCN(S(C)(=O)=O)C3)c1C,3.244
17,CCS(=O)(=O)c1ccc(N2CCC(NC(=O)CC3CCCC3)CC2)cc1,-9.103
18,Cc1ccsc1C(=O)N1CCC2(CC1)C(=O)N(C)CCN2CC1CC1.O=C(O)C(F)(F)F,98.73
19,Cc1cc(C)c(C(=O)N2CCc3c(ncn3CCc3ccccc3)C2)[nH]1,-5.733
20,Cc1ncc(CNCC(=O)NC2CCCCC2)n1-c1ccccc1,-6.194
21,CC(Cc1ccco1)NC(=O)Nc1cnn(CC(N)=O)c1 (stereo not drawn),6.71

row,SMILES,Percent Effect [%]
1,COc1ccc(CN(Cc2cn(C)nc2C)CC2CCCO2)c(OC)c1 (stereo not drawn),138
2,O=C(N1CCCC1)N1CC[C@H]2OCC[C@@]2(COc2ncccc2F)C1.O=C(O)C(F)(F)F,-10.69
3,N#Cc1cccnc1NCc1cccnc1N1CCC(C(N)=O)CC1,-4.129
4,N#CC1C(=O)Nc2c(cnn2C2CCCC2)C12CCCCC2 (stereo not drawn),30.08
5,O=C(O)C(F)(F)F.O=C(O)C(F)(F)F.c1coc(CN2C[C@@H]3CN(Cc4ccoc4)CCO[C@@H]3C2)c1,116.5
6,CC(C)CCC(=O)NCc1ccc(N2CCCCC2)cc1,9.507
7,CCc1ccc(CN(C/C=C/c2ccccc2)CCOC)nc1,-1.399
8,c1ccc2cc(OCCN3CCn4c(nnc4C4CC4)C3)ccc2c1,2.138
9,O=C(Cc1cccs1)NCC(=O)Nc1cn[nH]c1,-3.119
10,Cc1cc(CNC(=O)N2CCN(C(C)c3cccnc3)CC2)c(C)o1 (stereo not drawn),-1.868
11,CN(C)CCN(Cc1ccccc1)C(=O)C1=NNC(=O)CC1,-7.83
12,O=C(CCc1ccccn1)N1CCSC2(CCCCC2)C1,-3.003
13,CC1Cc2ccccc2N1C(=O)Cn1nc(-c2cccs2)cc(N)c1=O (stereo not drawn),146.8
14,O=C(O)C(F)(F)F.O=C(O)C(F)(F)F.O=C(O)c1cc2c(nc1-c1cncnc1)CCN(C1CCOC1)CC2 (stereo not drawn),-20.41
15,Cn1cc(C(=O)N2CCCC(c3ncc[nH]3)C2)cn1 (stereo not drawn),-9.118
16,COc1cccc(N2CCN(C(=O)C(C)Oc3ccccc3)CC2=O)c1 (stereo not drawn),9.152
17,COc1ccc(CCC(=O)N2CCNCC2C(=O)N2CCOCC2)cc1 (stereo not drawn),109
18,COc1ccc(F)cc1C(=O)N(C)[C@@H]1CC[C@@H](O)[C@@H]1O,132.3
19,COCCNC(=O)CCNc1ccc(Cl)cn1,-1.356
20,O=C(c1ccc2ccccc2c1)C1CCCN(C(=O)Cn2cncn2)C1 (stereo not drawn),2.145
21,CCc1nc(NCC2CCCN(C(=O)C3CC3)C2)c2cnn(C)c2n1 (stereo not drawn),149.3
